Source: PubChem (several laboratories)
Rows were chosen to be rich in hits. Some 2.9% of all compounds tested hit in one or more screens of this group.
Hck Nef HTS: inhibitors of human Hck kinase activated by Nef; AID 463187; inhibition, % at 20 µM; 220,000 tested, 0.68% active; Recombinant Hck-YEEI plus Nef, Z-Lyte FRET kinase assay;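 active = Hck-Nef kinase inhibition above about 50%, limit read from the data; inactive = inhibition below that limit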
14-3-3 Bad PPI: disrupts binding of bovine 14-3-3 zeta to phospho-Bad peptide; AID 781; P63103; 220,000 tested, 0.71% active; inhibition, % at 21.7 µM; TR-FRET 14-3-3zeta/Dy647-pBad peptide displacement, 1 h;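 active = inhibition above about 70%, limit read from the data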
Target sequence (P63103 whole entry, looked up): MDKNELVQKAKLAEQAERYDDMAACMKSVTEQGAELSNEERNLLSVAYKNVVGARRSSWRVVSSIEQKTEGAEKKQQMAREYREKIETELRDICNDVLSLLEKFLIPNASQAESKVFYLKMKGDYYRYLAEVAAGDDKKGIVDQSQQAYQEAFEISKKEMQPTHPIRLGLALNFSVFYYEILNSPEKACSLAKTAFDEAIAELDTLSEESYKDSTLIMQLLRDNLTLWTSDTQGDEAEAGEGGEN
Mcl-1 Bim block: human Bim-Mcl-1 interaction inhibition | 190,000 tested, 0.1% active | Bead-based flow cytometry, Bim peptide-Mcl-1 binding | Q07820 | inhibition, % at 10 µM; in the data active = inhibition above about 40%
Target sequence (Q07820 whole entry, looked up): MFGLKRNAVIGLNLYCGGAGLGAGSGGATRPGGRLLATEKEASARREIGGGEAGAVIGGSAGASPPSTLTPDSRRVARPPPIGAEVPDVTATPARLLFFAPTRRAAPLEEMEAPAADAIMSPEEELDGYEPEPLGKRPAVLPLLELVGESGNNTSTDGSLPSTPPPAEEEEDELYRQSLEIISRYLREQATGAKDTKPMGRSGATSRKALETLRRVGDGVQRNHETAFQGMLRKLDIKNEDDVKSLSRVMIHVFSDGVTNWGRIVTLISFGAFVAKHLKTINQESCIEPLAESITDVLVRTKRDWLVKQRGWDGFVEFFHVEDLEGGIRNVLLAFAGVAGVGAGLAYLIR
Mcl1-Noxa inh: disrupts binding of human Mcl-1 to Noxa peptide; Q07820; TR-FRET Mcl-1/Noxa peptide binding, 2 h; inhibition, % at 21.7 µM; 220,000 tested, 1.5% active; AID 1022;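 active = compounds that cut the protein-peptide binding signal by more than 50% relative to plate controls in a single-dose test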;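 note: His-tagged Mcl-1 with rhodamine Noxa BH3 peptide and terbium anti-His antibody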
Mcl1-Bid inh: disrupts binding of human Mcl-1 to Bid peptide | TR-FRET Mcl-1/Bid-Dy647 peptide binding, 1536-well | Q07820 | 220,000 tested, 0.97% active | inhibition, % at 21.7 µM;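 active = compounds that cut the binding signal by more than half at the single screening dose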;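 note: His-tagged Mcl-1 with europium anti-His antibody binding Bid BH3 peptide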
Pf gametocyte: P. falciparum stage V gametocyte viability inhibition. P. falciparum stage V gametocytes, ATP luminescence, 24 h. inhibition, % at 10.9 µM. 150,000 tested, 0.065% active;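 active = inhibition above the mean plus 3 SD of compounds within the control limits, set per campaign, cut at about 38% in these data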
Of the large screens only hits and unclear results are named; the others gave an inactive call; [ ] = dose if it differs, or a comment.

CC1CC(=O)Nc2ccccc2N1S(=O)(=O)c1ccc(C#N)cc1 (centres undefined)	none (no result: Mcl-1 Bim block)
O=C(CSc1ccc2ccccc2n1)Nc1nsc(-c2ccc(Cl)cc2)n1	Mcl1-Bid inh 61.0
O=C(/C=C/c1ccco1)Nc1ccc2nn(-c3ccccc3)nc2c1	Mcl1-Noxa inh 78
COc1ccc(CCNC(=O)c2ccc(CNS(=O)(=O)c3cccc(Cl)c3)cc2)cc1OC	none
COc1cccc2cc(C(N)=O)/c(=N/NC(=O)COc3ccc(Cl)cc3)oc12	Mcl1-Bid inh 64 (no result: Pf gametocyte)
O=C(Cc1ccccc1)Nc1ccc(N2CCOCC2)cc1	none
CC(C)Cn1c(S(=O)(=O)O)nc2ccccc21	none (no result: Mcl-1 Bim block)
CN(C)CCCCOc1ccccc1F	none
O=C1C(Cl)=C(Nc2ccc3cn[nH]c3c2)C(=O)c2ccccc21	Mcl1-Noxa inh 93 (no result: Mcl-1 Bim block, Pf gametocyte)
Cc1ccc(C)c(N(C)S(=O)(=O)c2ccc3[nH]cc(C(=O)NCCN4CCOCC4)c(=O)c3c2)c1	none
CSC1=NCCN1C(=O)c1ccc(S(=O)(=O)N2CCCC2)cc1	none (no result: Pf gametocyte)
CCN(CC)c1ccc(/C=N/Nc2ccccc2)c(O)c1	Mcl1-Noxa inh 57 (no result: Pf gametocyte)
CCCOc1ccc(-c2c(C(=O)N/N=C/c3ccc(OCC)cc3)nnn2-c2nonc2N)cc1	none (no result: Pf gametocyte)
O=C(NCC(=O)N1CCN(c2ncccn2)CC1)c1cccs1	none (no result: Pf gametocyte)
C=CCNC(=S)N/N=C/c1ccc(-c2cc(Cl)ccc2Cl)o1	none (no result: Pf gametocyte)
CN(C)c1ccc(C=NCCC2(O)CCOC(C)(C)C2)cc1 (centres undefined)	none (no result: Pf gametocyte)
O=C1CCCc2c1cc(C(=O)NCc1ccco1)c(=O)n2-c1ccccc1	none (no result: Pf gametocyte)
CC(C)Cn1ccc(=O)n(CC(C)C)c1=O	Mcl1-Bid inh 55 (no result: Pf gametocyte)
COc1ccc2nc(Nc3sc4c(c3C(N)=O)CCCC4)sc2c1	Mcl1-Noxa inh 99.7
c1ccc2c(N3CCOCC3)nc(N3CCOCC3)nc2c1	Mcl1-Noxa inh 51, Mcl1-Bid inh 66 (no result: Pf gametocyte)
C=CCn1cc(/C=N/NC(=O)COc2cccc3cccnc23)c2ccccc21	Hck Nef HTS 71.2, Mcl1-Noxa inh 66.3, Mcl1-Bid inh 89.0 (no result: Pf gametocyte)
Cc1ccc(-c2nc(NC(=O)CSc3cc(C)c4ccccc4n3)ns2)cc1	14-3-3 Bad PPI 75.4 (no result: Pf gametocyte)
Cc1ccc(-n2c(SCC(=O)NCCN3C(=O)CSC3=O)nnc2-c2ccccc2)cc1	none
COC(=O)c1cc(Nc2cc(C)c3c(O)cccc3n2)cc(C(=O)OC)c1	Mcl1-Noxa inh 56 (no result: Mcl-1 Bim block)
Cc1ccc(C(=O)NCC(=O)N2CCN(c3ncccn3)CC2)s1	Mcl1-Bid inh 65.3
O=C(CN1CCN(c2ccc(O)cc2)CC1)NC(=O)NCc1ccco1	Mcl1-Noxa inh 52
COc1ccc(NC(=O)c2cc(C3CC3)on2)c(OC)c1	Mcl1-Bid inh 85.3 (no result: Pf gametocyte)
c1ccc(Oc2cccc(CN3CCCCC3)c2)cc1	none (no result: Pf gametocyte)
O=C(Cc1c(Cl)cccc1Cl)OCC(=O)N1CCc2ccccc2C1	Mcl1-Bid inh 78.3
CC(C)OCCCn1c(=NC(=O)c2cccs2)c(C#N)cc2c(=O)n3ccccc3nc21	none (no result: Mcl-1 Bim block)
O=C1C2C3C=CC(C2C(=O)N1CCCO)C1C2C(=O)N(CCCO)C(=O)C2C31 (centres undefined)	Mcl1-Bid inh 63
O=C(NC(NC1CCS(=O)(=O)C1)C(=O)c1cccs1)c1ccccc1 (centres undefined)	none (no result: Pf gametocyte)
Cc1ccc(N=Nc2c(C)[nH]n(C(N)=S)c2=O)cc1C	none
c1coc(-c2nc3nc4ccccc4nc3n2CC2CCCO2)c1 (centres undefined)	Hck Nef HTS 158.7 (not shown: Pf gametocyte)
Cc1cc(S(=O)(=O)n2cnc3cc([N+](=O)[O-])ccc32)ccc1Cl	none
Cc1ccc(-n2nnnc2SCC(=O)Nc2cccc(NC(=O)c3ccco3)c2)cc1C	Mcl1-Bid inh 63
C=CCN1C(=O)/C(=C/c2ccsc2)SC1=S	Mcl-1 Bim block 64
O=C(CSc1nc2nn(-c3ccccc3)c(=O)c-2c2n1CCCCC2)NCCc1ccccc1	Mcl1-Noxa inh 55.3
Cc1cnc(SCc2cnc(C)nc2N)nc1	none
CCN1CCN(CCCOc2ccccc2-c2ccccc2)CC1	14-3-3 Bad PPI 70.5
COc1ccc(CCNC(=O)/C=C/C(=O)O)cc1	none (no result: Pf gametocyte)
CC(C)(CO)NCC(O)Cn1cc(C=O)c2ccccc21 (centres undefined)	14-3-3 Bad PPI 100.1
CC(=O)N(/N=C/c1cccc(C)c1)c1nc(-c2ccc(Br)cc2)cs1	Mcl1-Bid inh 99 (no result: Pf gametocyte)
COc1ccc(-c2nnc(SCC(=O)c3cc(C)n(Cc4cccs4)c3C)o2)cc1	14-3-3 Bad PPI 75 (no result: Pf gametocyte)
COc1ccc(N(C(=O)CS(=O)CC(=O)Nc2ccc(F)cc2)C(C(=O)NC2CCCCC2)c2cccs2)cc1 (centres undefined)	Mcl1-Bid inh 61.5
Nc1ccc2c(c1)-c1ccccc1S(=O)(=O)N2	Mcl1-Noxa inh 52
O=C(O)c1ccccc1NS(=O)(=O)c1ccccc1C(F)(F)F	Mcl1-Noxa inh 53
O=C(O)Cn1cc(/C=c2/sc3nc4ccccc4n3c2=O)c2ccccc21	Mcl1-Noxa inh 64.1
O=C(/C(=C(\O)c1ccccc1)c1nc2ccccc2[nH]1)c1ccccc1	none (no result: Mcl-1 Bim block)
Cc1cc(C)c(C)c(S(=O)(=O)NCCCN2CCOCC2)c1C	14-3-3 Bad PPI 86
CS(=O)(=O)c1ccc2nc(NC(=O)c3ccc(NS(=O)(=O)c4ccc(F)c(F)c4)cc3)sc2c1	14-3-3 Bad PPI 72.4, Mcl1-Bid inh 63.5 (no result: Mcl-1 Bim block)
COc1ccc(CC(=O)Nc2ccccc2C(=O)N2CCOCC2)cc1OC	none
FC(F)(F)c1cc(Cl)c2nc(-c3ccccc3)cn2c1	none
O=C(CSc1nnc(SCc2cccc3ccccc23)s1)N/N=C/c1c[nH]c2ccccc12	none
O=[N+]([O-])c1cccc(-c2nnc(-c3ccc4c(c3)OCO4)o2)c1	Mcl1-Noxa inh 62, Mcl1-Bid inh 60
C/C(N)=C(/C#N)C(=O)CSc1nnc(Nc2c(C)cccc2C)s1	Mcl1-Noxa inh 72.4 (no result: Pf gametocyte)
O=S(=O)(Cc1cc(Cl)nc(-c2ccncc2)n1)c1ccccc1	Mcl1-Noxa inh 81
COc1ccc(/C=N/NC(=O)c2ccc(COc3cccc4cccnc34)cc2)cc1OC	none
Cc1ccc(-n2nc3ccc(NC(=O)c4ccco4)cc3n2)cc1	Mcl1-Bid inh 66 (no result: Pf gametocyte)
CNC(=O)c1c(NC(=O)c2cc(-c3cc(C)c(C)cc3O)n[nH]2)sc2c1CCCC2	Mcl1-Noxa inh 60 (no result: Mcl-1 Bim block, Pf gametocyte)
COc1ccccc1CC(=O)N1CCCC1	none (no result: Pf gametocyte)
COc1ccc2c(C)cc(SCC(=O)Nc3nsc(-c4ccc(C)cc4)n3)nc2c1	none (no result: Pf gametocyte)
CN1CCN(c2ccc([N+](=O)[O-])cc2/C=N/NC(=O)c2cccc([N+](=O)[O-])c2)CC1	Mcl1-Noxa inh 91
Cc1oc(-c2ccc(Cl)cc2)cc1-c1nn2c(-c3ccoc3C)nnc2s1	Hck Nef HTS 58.7, Mcl1-Noxa inh 88.5, Mcl1-Bid inh 54.9 (no result: Pf gametocyte)
COc1ccc(N=c2oc3ccc(OC)cc3cc2-c2nc3ccccc3[nH]2)cc1	none (no result: Pf gametocyte)
O=C(COc1ccccc1C(=O)N/N=C\c1ccc(O)c(O)c1)N/N=C/c1ccc(O)c(O)c1	Mcl1-Noxa inh 100 (no result: Pf gametocyte)
O=C1Cc2ccccc2C(c2ccc(Cl)cc2)N1 (centres undefined)	none (no result: Mcl-1 Bim block)
